Assay results from PubChem BioAssay (NCI).
Compounds without any hit were thinned out: in the full panel of roughly 83,000, 20% have a hit.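 Compound tested at a single concentration for 48 hours in 96-well plates; a percent growth value below 10 was scored as active.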 Unmarked numbers belong to inactive results. The source made the active and inactive calls.

tested on: SK-OV-3 ovarian; assay: NCI-60 one-dose screen, 48 h (100 = growth as untreated, 0 = no growth, -100 = all killed); settings: 10 µM unless noted
Experimental: Growth inhibition of the SK-OV-3 human tumor cell line is measured as a screen for anti-cancer activity. Cells are grown in 96 well plates and exposed to the test compound for 48 hours. Compounds are tested at a single concentration, which is 10^-5 M for most compounds. The reported endpoint is percent growth (GI% or GIPRCNT), where numbers from 0 - 100% represent growth inhibition, and numbers from -100% - 0 represent cell death. For example, a value of 40 represents 60% growth inhibition. A value of 0 means no net growth occurred over the course of the experiment. A value of -40 indicates 40% of cells at the beginning of the experiment died by the end of the experiment. A value of -100 means all cells are dead at the end of the experiment.
NCI-60 Human Tumor Cell Lines Screen was performed using the standard one-dose NCI protocol, which is described in more detail at https://dtp.cancer.gov/discovery_development/nci-60/default.htm.
Compounds with GIPRCNT values below 10 were considered active. Activity score was based on GIPRCNT using the following formula: […]
Score is 0 for GIPRCNT values of 100 or above, 50 for GIPRCNT values of 0, and 100 for GIPRCNT values of -100.

Row | SMILES | growth
1 | CC(C)(CCCN=C(N)Nc1ccc(Cl)cc1)c1ccc(F)cc1 | 94.7%
2 | COc1ccc(SC2c3cc(OC)c(OC)cc3Oc3nc(N)c(C#N)c(N)c32)cc1 (stereo not given) | -81.3% (active)
3 | COc1ccc(C(=O)COc2ccc(/C=C3\COc4ccc(OC)cc4C3=O)cc2)cc1 | 105%
4 | COc1cccc(-c2nc3sccn3c2-c2ccnc(NCCNS(=O)(=O)c3ccccc3)c2)c1 | 42%
5 | Cn1ncc2c(=O)nc3c(-c4ccccc4)n[nH]n3c21 | 103%
6 | COc1ccc2c(c1)C(=O)/C(=C/c1cccnc1)CC2 | 101%
7 | CCCc1cc(=O)n2c(C(=O)Nc3cccc(C(=O)OCC)c3)c(C(=O)Nc3ccc(F)cc3)sc2n1 | 62.2% [30 µM]
8 | COc1cccc(/C=N/NC(=O)c2ccccc2Nc2ccnc(C(F)(F)F)c2)c1O | 8.06% (active)
9 | CCCCn1cnc2c(Sc3c([N+](=O)[O-])ncn3C)nc(N)nc21 | 101%
10 | C#Cc1cccc(NC(=O)c2ccccc2NC(=O)CCl)c1 | 95.2% [8.25 µM]
11 | COc1cc(-c2nn(C)nc2-c2cc3ccccc3s2)cc(OC)c1OC | 21.2%
12 | C[n+]1ccccc1/C=C/c1ccc2cccc(O)c2n1 | 39.1%
13 | OCC(O)c1nc2ccc3[nH]ncc3c2c2c1CCCC2 (stereo not given) | 40.9%
14 | Oc1cccc(-c2nc(N3CCOCC3)c3c4c(sc3n2)CCCC4)c1 | 30.6%
15 | CN(C)S(=O)(=O)c1cccc(-c2nc3sc4c(c3c(=O)[nH]2)CCCC4)c1 | 7.06% (active)
16 | CCCOc1cc2ccccc2cc1C(=O)Nc1nc(NC)c2c(ccc3nccc32)[nH]1 | -86.9% (active)
17 | CC1=CC(C)(C)Nc2ccc(Cc3ccc4c(c3)C(C)=CC(C)(C)N4)cc21 | 105%
18 | COc1ccc(C(=O)c2sc3nc(C)cc(C)c3c2N)cc1OC | 77.6%
19 | C=CC(=O)Nc1cccc(-c2nc(SC)nc(Nc3cccc(OC)c3)c2C#N)c1 | 73.5%
20 | CC(=O)O[C@H]1C(=O)[C@@]2(C)[C@H]([C@H](OC(=O)c3ccccc3)[C@]3(O)C[C@H](OC(=O)[C@H](OC(=O)CCC(=O)OC4CCC(S/N=C(N)/N=C(\N)N(C)C)CC4)[C@@H](NC(=O)c4ccccc4)c4ccccc4)C(C)=C1C3(C)C)[C@]1(OC(C)=O)CO[C@@H]1C[C@@H]2O (stereo not given in full) | 28.4%

Row | SMILES | growth
21 | CC(=O)c1cc2c(N)c(C(=O)Nc3cccc(F)c3C)sc2nc1C | 53.8%
22 | CCn1c(Cc2ccccc2Nc2c(Cl)cccc2Cl)nnc1SCC(=O)NN1C(=O)/C(=C/c2cc(OC)c(O)c(OC)c2)SC1=S | 23.2%
23 | Cc1cc(C)nc(SC2=C(Nc3cc(Cl)ccc3O)C(=O)N(Cc3ccccc3)C2=O)n1 | 103% [30 µM]
24 | COc1ccc(/C=C/C(=O)c2cc(O)ccc2O)cc1 | 115%
25 | Cc1nn(-c2cc(=O)[nH]c3ccc(Cl)cc23)c(N)c1C#N | 102%
26 | O=C1Nc2cc(-c3ccc(O)cc3)ccc2/C1=C/c1ccc[nH]1 | 8.32% (active)
27 | COc1cccc(NC(=O)c2sc3nc(C)c(C(C)=O)cc3c2N)c1 | 25.2%
28 | CC(=O)c1cc2c(N)c(C(=O)Nc3cccc4ccccc34)sc2nc1C | 26.8%
29 | CCNC(=O)Oc1ccc(/C(=C(\C)c2ccc(Cl)cc2)c2ccc(OCCN3CCCCC3)cc2)cc1 | 63.2%
30 | COc1cc2c(cc1O)CC[C@@H]1[C@@H]2CC[C@]2(C)[C@@H](OCCN(C)C)CC[C@@H]12 | 63%
31 | COc1ccc(-c2nc3ccc(-c4nc5ccc(N6CCN(C)CC6)cc5[nH]4)cc3[nH]2)cc1OC | 74.2%
32 | NC(=O)c1cc(I)ccc1NC(=O)/C=C/c1ccccc1Cl | 4.87% (active)
33 | COc1ccc(C(=S)N2CCN(c3cccc(Cl)c3)CC2)cc1 | 107%
34 | COc1ccc(CCNc2nc(SC)nc(-c3cccc([N+](=O)[O-])c3)c2C#N)cc1OC | 72.7%
35 | Cn1nc(N)c2cc([C@@H]3Nc4ccc5[nH]ncc5c4[C@H]4C5CCC(C5)[C@@H]34)ccc21 (stereo not given in full) | 41.7%
36 | CCOC(=O)c1sc2nc(-c3cccc(O)c3)nc(N3CCOCC3)c2c1C | 51.1%
37 | Cc1ccc(C2Oc3ccccc3C3CC(c4cccs4)=NN32)cc1 (stereo not given) | 90.1%
38 | COc1cccc(-c2nc3sccn3c2-c2ccnc(NCCCNS(=O)(=O)c3cccc(F)c3)c2)c1 | 54.3%
39 | CCc1nc(N)nc(N)c1C#CC(C)c1ccc(-c2ccncc2)cc1Cl (stereo not given) | 33%
40 | COc1cc(/C=C/C(=O)c2c(C)oc3nc[nH]c(=O)c23)cc(OC)c1OC | 98.7%
